This passage reports inhibition results from PubChem BioAssay AID651704 (Broad Institute, 2012).

Values joined by “and” are separate entries in the source; they are usually repeats but may differ in a detail not shown here. Equal entries are not always repeated. Screen size: about 350,000 compounds; about 1,600 (0.46%) were called active. The sample holds actives, similar compounds and a random draw of the others, so the mix is not that of the screen.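 The calls were made as follows: active = every replicate reaching a set inhibition limit, whatever the replicate mean (cut at about 25% in these data); inconclusive = mean inhibition reaches that limit but some replicates miss it; inactive = the rest.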 Some structures have more than one record in an assay (separate samples or runs), and their calls can disagree.

As a reminder, the inhibition is the relative decrease from the control value, in per cent.

Chain of Protein AF-9 (Homo sapiens) (P42568 whole entry, looked up): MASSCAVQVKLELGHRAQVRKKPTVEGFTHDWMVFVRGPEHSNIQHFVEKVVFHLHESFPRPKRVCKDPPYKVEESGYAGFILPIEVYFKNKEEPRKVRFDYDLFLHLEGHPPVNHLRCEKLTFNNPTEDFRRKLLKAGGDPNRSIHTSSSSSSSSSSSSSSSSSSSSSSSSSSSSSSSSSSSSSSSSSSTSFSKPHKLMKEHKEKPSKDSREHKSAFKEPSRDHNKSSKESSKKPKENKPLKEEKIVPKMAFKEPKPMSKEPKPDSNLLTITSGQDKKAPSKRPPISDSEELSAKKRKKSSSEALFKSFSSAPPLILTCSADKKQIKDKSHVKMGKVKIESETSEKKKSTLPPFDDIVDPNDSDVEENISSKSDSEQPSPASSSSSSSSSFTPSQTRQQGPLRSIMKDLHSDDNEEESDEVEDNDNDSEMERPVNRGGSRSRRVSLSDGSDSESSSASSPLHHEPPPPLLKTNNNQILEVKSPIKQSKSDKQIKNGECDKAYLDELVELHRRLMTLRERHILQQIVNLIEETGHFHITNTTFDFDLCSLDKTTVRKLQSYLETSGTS

This experiment addresses Protein AF-9 (Homo sapiens) (UniProt P42568). Briefly: MLL-AF4/AF9 protein interaction blockers – biochemical, AlphaScreen, biotin-AF4 peptide, FLAG-AF9, single point, primary screen (AID 651704).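 Also: 0% = plate neutral control median and 100% = total signal loss.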 The note with it: biotin-AF4 peptide binding to FLAG-AF9, at 10 µM, stronger effect = higher value. Background: Bead proximity is the source of the signal in Alpha formats.
For `O=C(CN1CCOCC1)N1CCCCN2[C@H](C1)[C@H](c1ccc(-c3ccccc3F)cc1)[C@@H]2CO`, the inhibition was -4.58% (inactive). The same measure for `CN(C)CCNC(=O)c1cccc(-c2cnc3c(NC=O)cc(-c4cccc(C(F)(F)F)c4)cn23)c1`: 37.1% (active); for `CO[C@@H]1CN(C)C(=O)c2ccc(NC(=O)NC(C)C)cc2OC[C@@H](C)N(C)C[C@H]1C`: -3.29% (inactive); for `N#Cc1cccc(-c2ccc(C3[C@@H]4CN(C(=O)C5CCC5)C[C@H]3N4)cc2)c1` (some centres not stated): -2.89% (inactive) and 1.48% (inactive). The same measure for `COc1ccc2c3c(n(C)c2c1)[C@@H](CO)N(C(=O)CN1CCOCC1)CC31CN(C(=O)CC2CC2)C1`: 0.071% (inactive); for `COC(=O)c1c(C)oc(C)c1S(=O)(=O)NCc1ccc(Cl)cc1`: 28.9% (active); for `C[C@@H]1CN([C@H](C)CO)C(=O)c2c(c3ccccc3n2C)-c2ccccc2CO[C@@H]1CN(C)Cc1ccc(F)cc1`: 0.52% (inactive). The figure for `COc1ccc2c3c(n(C)c2c1)[C@@H](CO)N(Cc1ccccc1F)CC31CCN(C(=O)C2CCOCC2)CC1` is 1.15% (inactive). Regarding `O=S(=O)(c1ccccc1)N1[C@H](CO)[C@@H]2c3ccccc3NC[C@@H]21`, the inhibition was -1.25% (inactive). The figure for `C[C@@H]1CCCCO[C@H](CN(C)C(=O)Nc2ccc3c(c2)OCO3)[C@@H](C)CN([C@@H](C)CO)C(=O)c2cc(NC(=O)CCC(F)(F)F)ccc2O1` is 7.93% (inactive); for `COc1ccc(C(=O)C2CCCN(Cc3ccc4nonc4c3)C2)c(C)c1` (configuration not stated) it is 29.4% (active); for `CN(C)C(=O)C[C@H]1C=C[C@@H](NC(=O)c2ccc(F)cc2)[C@@H](CO)O1` it is -2.41% (inactive). As for `C[C@H](CO)N1C[C@H](C)[C@H](CN(C)CC2CCCCC2)OCCCC[C@H](C)Oc2ccc(NC(=O)c3ccncc3)cc2C1=O`, the inhibition was -4.16% (inactive). The same measure for `COc1ccc(OCC(=O)Nc2ccc(N3CCC(C)CC3)cc2)cc1`: 1.34% (inactive); for `CN(C)C(=O)c1ccc(-c2ccccc2[C@@H]2[C@@H](C#N)N(C(=O)C3CCCC3)[C@H]2CO)cc1`: -1.75% (inactive). The same measure for `Cc1ccc(Nc2ccccc2N)cc1`: 49% (active); for `Cc1cc(=O)n2nc(N3CCCC(C(=O)NCc4cccc(Cl)c4)C3)sc2n1` (configuration not stated): 2.52% (inactive); for `CN1CCN(CCNC(=O)Nc2ccc([N+](=O)[O-])cc2)CC1`: -2.1% (inactive). The same measure for `COc1ccc(CN(C)C[C@@H]2OCCCC[C@H](C)Oc3ccc(NS(=O)(=O)c4cccs4)cc3C(=O)N([C@H](C)CO)C[C@@H]2C)cc1`: 5.32% (inactive); for `C[C@H](CO)N1C[C@H](C)[C@H](CN(C)Cc2ccccc2)OCCCC[C@H](C)Oc2ccc(NC(=O)Cc3ccccc3)cc2C1=O`: 3.76% (inactive); for `COc1ccc2c3c(n(C)c2c1)[C@H](CO)N(C(=O)Nc1cccc(F)c1)CC31CN(Cc2nccs2)C1`: 7.77% (inactive).

As to `O=C(CC1CC1)N[C@@H]1C[C@@H]2O[C@H](CO)CC[C@@H]2O[C@@H]1CCc1ccc(C#Cc2ccccc2)cc1`, the inhibition was -5.03% (inactive). The same measure for `COC(=O)c1c(C)oc(C)c1S(=O)(=O)Nc1ccc(C(C)C)cc1`: 0.192% (inactive); for `O=C(O)C[C@@H]1CC[C@H](NC(=O)CCN2CCCCC2)[C@H](CO)O1`: -0.492% (inactive); for `CO[C@H]1CN(C)C(=O)c2cc(NS(=O)(=O)CC(F)(F)F)ccc2OC[C@H](C)N(C(=O)c2ccc3c(c2)OCO3)C[C@H]1C`: -1.49% (inactive). The figure for `COc1ccc2c3c(n(C)c2c1)[C@@H](CO)N(C(=O)Nc1cccc(F)c1)CC31CCN(Cc2nccs2)CC1` is 28.6% (active).

As to `CCN(CC)c1ccc(/C=N/Nc2nc(C)cc(C)n2)c(O)c1`, the inhibition was 79.7% (active).

Regarding `COc1ccc2c3c([nH]c2c1)[C@H](CO)N(Cc1cccc(F)c1)CC31CCN(CC2CC2)CC1`, the inhibition is 35.1% (active). For the molecule `O=C(c1ccccn1)N1CC2(C1)[C@@H](c1ccccc1)[C@@H](CO)N2C(=O)C1CCC1`, the inhibition is 0.755% (inactive). The same measure for `C[C@@H]1CN([C@@H](C)CO)C(=O)CCCn2nncc2CO[C@H]1CN(C)C(=O)CCCN(C)C`: -5.71% (inactive). Regarding `COc1ccc(S(=O)(=O)Nc2ccc3c(c2)CC(=O)N([C@@H](C)CO)C[C@@H](C)[C@@H](CN(C)Cc2ccc(C(=O)Nc4ccccc4N)cc2)O3)cc1`, the inhibition was -0.302% (inactive). On to `CCCC#Cc1ccc([C@H]2[C@H]3CN(C(=O)c4cccnc4)CC(=O)N3[C@H]2CO)cc1`, for which the inhibition is 27.2% (active). The same measure for `COc1ccccc1C(=O)Nc1ccc2c(c1)C(=O)N(C)C[C@@H](OC)[C@@H](C)CN(C)[C@H](C)CO2`: -2.27% (inactive); for `COc1ccc2c3c([nH]c2c1)[C@H](CO)N(Cc1cccc(F)c1)CC31CCN(Cc2ccccn2)CC1`: 6.18% (inactive). Turning to `COCCNC(=O)C[C@@H]1C[C@@H]2c3cc(NS(=O)(=O)c4ccccc4)ccc3O[C@@H]2[C@H](CO)O1`, the inhibition is -1.39% (inactive). The same measure for `Cc1ccc(NC(=O)c2ccco2)cc1`: 2.52% (inactive). The same measure for `O=S(=O)(NC1CCCCC1N1CCN(c2ccccc2F)CC1)c1ccccc1` (configuration not stated): 5.55% (inactive). The same measure for `C/C=C/c1ccc([C@@H]2[C@@H](CO)N(C(=O)CN(C)C)C23CN(C(=O)C2CCCC2)C3)cc1`: 4.6% (inactive). As to `COc1ccc2c3c([nH]c2c1)[C@H](CO)N(C(=O)Nc1ccc(F)cc1)CC31CCN(CC2CCOCC2)CC1`, the inhibition is 11% (inactive). The same measure for `CCN(CC(=O)Nc1ccc(NC(C)=O)cc1)C(=O)C1CC(=O)N(Cc2ccc(C)cc2)C1` (configuration not stated): 9.28% (inactive); for `Cc1cc(Nc2ccc(N3CCOCC3)cc2)c2cccc(C)c2n1`: 7.78% (inactive); for `CCCC#Cc1ccc([C@H]2[C@H]3CN(C(=O)Nc4ccc(F)cc4)CC(=O)N3[C@H]2CO)cc1`: 0.647% (inactive). The same measure for `C[C@@H]1CN([C@@H](C)CO)C(=O)c2c(c3ccccc3n2C)-c2ccccc2CO[C@@H]1CN(C)Cc1ccc2c(c1)OCCN2C`: 30.8% (active); for `CCC(=O)N1CC2(C1)[C@@H](c1ccc(-c3ccc(C#N)cc3)cc1)[C@H](CO)N2C(C)=O`: -2.76% (inactive); for `COCC#Cc1ccc2c(c1)O[C@@H](CN(C)Cc1ccccn1)[C@@H](C)CN([C@@H](C)CO)S2(=O)=O`: -4.38% (inactive). The figure for `COc1ccc2c3c(n(C)c2c1)[C@@H](CO)N(Cc1ccncc1)CC31CN(C(=O)C2CCCCC2)C1` is -2.52% (inactive); for `CC(=O)c1ccc(OCC(O)CN2CCN(S(=O)(=O)c3cccc(Br)c3)CC2)cc1` (configuration not stated) it is 0.541% (inactive); for `COc1ccc2c3c(n(C)c2c1)[C@H](CO)N(C(=O)Nc1c(C)noc1C)CC31CN(CC2CC2)C1` it is 1.61% (inactive). `N#C[C@@H]1[C@H](c2ccccc2-c2cccc(F)c2)[C@@H](CO)N1C(=O)CN1CCOCC1`: the inhibition was -3.02% (inactive).

As to `C/C(=N\NC(=O)c1ccccc1F)c1ccccn1`, the inhibition is -1.33% (inactive). In the case of `C[C@@H]1CN([C@H](C)CO)C(=O)Cc2cc(N(C)C)ccc2O[C@@H]1CN(C)Cc1ccccc1`, the inhibition was 3.48% (inactive). In the case of `Cc1ccc2c(c1)C1CN(C)CCC1N2S(=O)(=O)c1ccc(Oc2ccc([N+](=O)[O-])cc2)cc1` (configuration not stated), the inhibition is 20.9% (inactive) and 27.4% (active). The same measure for `COc1cccc(-c2ccc([C@@H]3[C@H]4CN(C(=O)c5cccnc5)CC(=O)N4[C@H]3CO)cc2)c1`: 0.197% (inactive); for `CCCC#Cc1ccc([C@H]2[C@@H](CO)N3C(=O)CN(C(=O)c4ccncc4)C[C@@H]23)cc1`: -4.03% (inactive). The same measure for `CCCC(C)NC(=O)C1CCN(C(=O)C2CC(=O)N(c3ccc(C)cc3)C2)CC1` (configuration not stated): -6.07% (inactive); for `Cc1ccccc1S(=O)(=O)N1CC[C@H]2[C@H](CO)Nc3ccc(-c4cccc(F)c4)cc3[C@H]21`: -2.53% (inactive); for `COc1ccc(NC(=S)NCC2CCN(c3ccc(OC)cc3)C2)cc1` (configuration not stated): 28.9% (active). Take `Cc1ccc(S(=O)(=O)N2C[C@@H](O)COC[C@@H]3O[C@H](CC(=O)NCCCN(C)C)CC[C@H]32)cc1`: the inhibition is -2.12% (inactive). On to `O=C(N/N=C/c1sc(N2CCCCC2)nc1-c1cccs1)c1cccnc1`, for which the inhibition is 26.1% (active).

As for `CN(C)CCNC(=O)c1ccc(-c2cn3c(-c4ccc(Oc5ccccc5)cc4)cnc3cn2)cc1`, the inhibition is 34.2% (active). The figure for `C[C@@H]1CN([C@@H](C)CO)C(=O)CCCn2cc(nn2)CO[C@H]1CN(C)Cc1ccc(C(=O)O)cc1` is -0.624% (inactive). The figure for `C[n+]1ccc(/C=C/c2c[nH]c3ccccc23)cc1` is 11.9% (inactive); for `CCC(=O)N1CC2(C1)CN(Cc1cc(F)ccc1F)[C@@H](CO)c1[nH]c3cc(OC)ccc3c12` it is -4.95% (inactive). The same measure for `O=C(c1ccccc1)c1ccc(C(=O)N2CCN(c3ccccc3)CC2)cc1`: -1.66% (inactive); for `CCOc1cc(N2CCOCC2)c(OCC)cc1NC(=O)c1ccc(C)s1`: 13.4% (inactive); for `O=C1Nc2cc(C(=O)N3CCC(N4CCCCC4)CC3)ccc2S/C1=C\c1ccccc1`: 32.5% (active).

Turning to `COc1ccccc1N(CC(=O)Nc1ccccc1C(=O)N1CCCC1)S(C)(=O)=O`, the inhibition was 50.9% (active).

With `CCOC(=O)c1ccc(NC(=O)C2CC(=O)N(c3ccc4c(c3)OCCO4)C2)cc1` (configuration not stated), the inhibition was -0.164% (inactive). Turning to `COc1cccc(NC(=O)N[C@@H]2CC[C@H](CC(=O)NCc3ccccn3)O[C@H]2CO)c1`, the inhibition is -1.32% (inactive).

Turning to `CCCNC(=O)N1CC2(CCN(C(=O)C3CC3)CC2)c2c([nH]c3cc(OC)ccc23)[C@H]1CO`, the inhibition was -0.242% (inactive). Turning to `Nc1ccc(C(=O)Nc2ccccc2N)cc1`, the inhibition is -0.363% (inactive). `O=S(=O)(NC1CCCCC1N1CCC(O)CC1)c1ccc(Cl)cc1` (configuration not stated): the inhibition was 3.3% (inactive).
